# Source: PubChem BioAssay AID1159580 (chemical genetic matrix, 2015)
# The campaign covered roughly 5,500 compounds. About 2,000 (36%) were called active. Roughly 18% stayed inconclusive and do not appear here. This is one part of the list. Values without a mark were called inactive. Cut-off read from the data, not from the text of the source: active = normalized growth mostly below about 0.91 (no sharp cut-off); inconclusive = no clear call, values can overlap the other calls; inactive = mostly above about 0.92.
# Assay: chemical genetic growth profiling, strain panel (AID 1159580);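 note: tested at 20 µM; growth read once vehicle control cultures reached saturation at 30 °C; 1 = growth at the plate median or of vehicle wells; lower values mean less growth of the strain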
# Details: S. cerevisiae deletion strains, growth OD
# [1] = locus YDL101C, strain DUN1, stronger effect = lower value
# [2] = locus YHR030C, strain SLT2, stronger effect = lower value
structure (smiles),measurement,setting,value
CCOC(=O)c1cnc(SCC(=O)c2ccc(Cl)cc2Cl)[nH]1,normalized growth,"locus YAL013W, strain DEP1, stronger effect = lower value",1
same,normalized growth,"locus YBR229C, strain ROT2, stronger effect = lower value",1
same,normalized growth,[1],1
same,normalized growth,"locus YDR150W, strain NUM1, stronger effect = lower value",1.02
same,normalized growth,"locus YEL061C, strain CIN8, stronger effect = lower value",1.03
same,normalized growth,"locus YGR078C, strain PAC10, stronger effect = lower value",1.02
same,normalized growth,[2],0.936
same,normalized growth,"locus YHR087W, strain rtc3, stronger effect = lower value",1.01
same,normalized growth,"locus YJL187C, strain SWE1, stronger effect = lower value",1.03
same,normalized growth,"locus YJR043C, strain POL32, stronger effect = lower value",0.999
same,normalized growth,"locus YJR075W, strain HOC1, stronger effect = lower value",1
same,normalized growth,"locus YKL190W, strain CNB1, stronger effect = lower value",0.993
same,normalized growth,"locus YLR039C, strain RIC1, stronger effect = lower value",0.934
same,normalized growth,"locus YLR058C, strain SHM2 (second series), stronger effect = lower value",1.01
same,normalized growth,"locus YLR085C, strain ARP6, stronger effect = lower value",1.06
same,normalized growth,"locus YLR262C, strain YPT6, stronger effect = lower value",0.914
same,normalized growth,"locus YML094W, strain GIM5, stronger effect = lower value",1.01
same,normalized growth,"locus YMR219W, strain ESC1, stronger effect = lower value",1.01
same,normalized growth,"locus YMR263W, strain SAP30, stronger effect = lower value",0.938
same,normalized growth,"locus YNL153C, strain GIM3, stronger effect = lower value",1
same,normalized growth,"locus YNL298W, strain CLA4 (second series), stronger effect = lower value",1.04
same,normalized growth,"locus YNL322C, strain KRE1, stronger effect = lower value",1.01
same,normalized growth,"locus YNR030W, strain Alg12, stronger effect = lower value",0.988
same,normalized growth,"locus YPL055C, strain LGE1, stronger effect = lower value",1.08
same,normalized growth,"locus YPL241C, strain CIN2, stronger effect = lower value",1.01
same,normalized growth,"locus YPR135W, strain CTF4, stronger effect = lower value",0.851
CCOC(=O)c1cnc(-c2ccccn2)[nH]c1=O,normalized growth,"locus YAR019C, strain CDC15, stronger effect = lower value",0.933
same,normalized growth,"locus YBL105C, strain PKC1, stronger effect = lower value",0.955
same,normalized growth,"locus YBR135W, strain CKS1, stronger effect = lower value",0.932
same,normalized growth,"locus YBR136W, strain MEC1, stronger effect = lower value",0.94
same,normalized growth,"locus YBR160W, strain CDC28, stronger effect = lower value",0.934
same,normalized growth,"locus YDL017W, strain CDC7, stronger effect = lower value",0.957
same,normalized growth,"locus YDL028C, strain MPS1, stronger effect = lower value",0.94
same,normalized growth,[1],0.955
same,normalized growth,"locus YDL108W, strain KIN28, stronger effect = lower value",0.943
same,normalized growth,"locus YDL132W, strain cdc53, stronger effect = lower value",0.948
same,normalized growth,"locus YDL214C, strain PRR2, stronger effect = lower value",0.825
same,normalized growth,"locus YDR052C, strain DBF4, stronger effect = lower value",0.952
same,normalized growth,"locus YDR054C, strain cdc34, stronger effect = lower value",0.899
same,normalized growth,"locus YDR226W, strain ADK1, stronger effect = lower value",0.935
same,normalized growth,"locus YDR477W, strain SNF1, stronger effect = lower value",0.85
same,normalized growth,"locus YER123W, strain YCK3, stronger effect = lower value",0.453 (active)
same,normalized growth,"locus YER133W, strain GLC7, stronger effect = lower value",0.856
same,normalized growth,"locus YFL009W, strain cdc4, stronger effect = lower value",0.907
same,normalized growth,"locus YFL029C, strain CAK1, stronger effect = lower value",0.932
same,normalized growth,"locus YFR003C, strain YPI1, stronger effect = lower value",0.947
same,normalized growth,"locus YFR019W, strain FAB1, stronger effect = lower value",0.819
same,normalized growth,"locus YFR028C, strain CDC14, stronger effect = lower value",0.937
same,normalized growth,"locus YGR040W, strain KSS1, stronger effect = lower value",0.866
same,normalized growth,"locus YGR052W, strain FMP48, stronger effect = lower value",0.69
same,normalized growth,"locus YGR092W, strain DBF2, stronger effect = lower value",0.638
same,normalized growth,[2],0.734 (active)
same,normalized growth,"locus YHR079C, strain IRE1, stronger effect = lower value",0.426 (active)
same,normalized growth,"locus YHR082C, strain KSP1, stronger effect = lower value",0.839
same,normalized growth,"locus YHR205W, strain SCH9, stronger effect = lower value",0.965
same,normalized growth,"locus YIL147C, strain SLN1, stronger effect = lower value",0.935
same,normalized growth,"locus YJL095W, strain BCK1, stronger effect = lower value",0.432 (active)
same,normalized growth,"locus YJL128C, strain PBS2, stronger effect = lower value",1.01
same,normalized growth,"locus YJL157C, strain FAR1, stronger effect = lower value",0.743
same,normalized growth,"locus YJR016C, strain ILV3, stronger effect = lower value",0.934
same,normalized growth,"locus YJR066W, strain TOR1 (second series), stronger effect = lower value",0.741
same,normalized growth,"locus YJR066W, strain TOR1, stronger effect = lower value",0.652
same,normalized growth,"locus YKL048C, strain ELM1, stronger effect = lower value",0.927
same,normalized growth,"locus YKL067W, strain YNK1, stronger effect = lower value",0.818
same,normalized growth,"locus YKL101W, strain HSL1, stronger effect = lower value",0.871
same,normalized growth,"locus YKL193C, strain SDS22, stronger effect = lower value",0.917
same,normalized growth,"locus YKL203C, strain TOR2, stronger effect = lower value",0.901
same,normalized growth,"locus YLR113W, strain HOG1, stronger effect = lower value",0.487 (active)
same,normalized growth,"locus YLR133W, strain CKI1, stronger effect = lower value",0.834
same,normalized growth,"locus YLR403W, strain SFP1, stronger effect = lower value",0.785
same,normalized growth,"locus YML070W, strain DAK1, stronger effect = lower value",0.744
same,normalized growth,"locus YMR001C, strain CDC5, stronger effect = lower value",0.934
same,normalized growth,"locus YMR205C, strain PFK2 (second series), stronger effect = lower value",0.848
same,normalized growth,"locus YMR277W, strain FCP1, stronger effect = lower value",0.922
same,normalized growth,"locus YNL006W, strain LST8, stronger effect = lower value",0.966
same,normalized growth,"locus YNL020C, strain ARK1, stronger effect = lower value",0.833
same,normalized growth,"locus YNL161W, strain CBK1, stronger effect = lower value",0.933
same,normalized growth,"locus YNL183C, strain NPR1, stronger effect = lower value",0.603
same,normalized growth,"locus YNL207W, strain RIO2, stronger effect = lower value",0.926
same,normalized growth,"locus YNL222W, strain SSU72, stronger effect = lower value",0.921
same,normalized growth,"locus YNL307C, strain MCK1 (second series), stronger effect = lower value",0.759
same,normalized growth,"locus YOL078W, strain AVO1, stronger effect = lower value",0.92
same,normalized growth,"locus YOL136C, strain PFK27, stronger effect = lower value",0.752
same,normalized growth,"locus YOR061W, strain CKA2, stronger effect = lower value",0.835
same,normalized growth,"locus YOR119C, strain RIO1, stronger effect = lower value",0.863
same,normalized growth,"locus YOR231W, strain MKK1, stronger effect = lower value",0.413 (active)
same,normalized growth,"locus YOR329C, strain SCD5, stronger effect = lower value",0.948
same,normalized growth,"locus YPL031C, strain PHO85, stronger effect = lower value",0.82
same,normalized growth,"locus YPL153C, strain RAD53, stronger effect = lower value",0.759
same,normalized growth,"locus YPL204W, strain HRR25, stronger effect = lower value",0.773
same,normalized growth,"locus YPL209C, strain IPL1, stronger effect = lower value",0.946
same,normalized growth,"locus YPL256C, strain CLN2, stronger effect = lower value",0.464 (active)
same,normalized growth,"locus YPR025C, strain CCL1, stronger effect = lower value",0.953
same,normalized growth,"locus YPR106W, strain ISR1, stronger effect = lower value",0.944
same,normalized growth,"locus YPR111W, strain DBF20, stronger effect = lower value",0.939
same,normalized growth,"strain NNK1, stronger effect = lower value",0.932
same,normalized growth,"strain TSCII, stronger effect = lower value",0.916
